Source: PubChem BioAssay (NCI)
Where “and” joins values, the source holds several entries; their conditions need not be identical. Equal values may be shown once. This is part of a sample that, as a whole, favours compounds with a hit. Of some 83,000 tested, about 20% had one in any assay.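 Treatment: one concentration, 48 hours, 96-well format. Scoring: percent growth, with anything below 10 considered active.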 Calls of active or inactive are those of the source.

Experiments:
Assay in all cases: NCI-60 one-dose screen, 48 h (100 = growth as untreated, 0 = no growth, -100 = all killed)
Conditions in all cases: 10 µM unless noted
T-47D breast = tested on: T-47D breast
BT-549 breast = tested on: BT-549 breast
MDA-MB-435 melanoma = tested on: MDA-MB-435 melanoma
SW-620 colon = tested on: SW-620 colon
MCF7 breast = tested on: MCF7 breast
HCT-116 colon = tested on: HCT-116 colon
HCC-2998 colon = tested on: HCC-2998 colon
KM12 colon = tested on: KM12 colon

Measured: growth

Fc1ccccc1-c1cnn2cc(-c3ccccc3)cnc12
inactive: T-47D breast 98.1% | BT-549 breast 98.7% | MDA-MB-435 melanoma 75.6% | SW-620 colon 92.2% | MCF7 breast 68.1% | HCT-116 colon 91.3% | HCC-2998 colon 92.8% | KM12 colon 59.3%

COc1ccc(C(=O)c2ccc(OC)c(OC)c2OC)cc1
active: MDA-MB-435 melanoma -14.6% and -29.5%
inactive: T-47D breast 44.5% and 36.2% | BT-549 breast 71.9% and 50% | SW-620 colon 15.6% and 11.8% | MCF7 breast 25.4% and 16.5% | HCT-116 colon 30.5% and 26.3% | HCC-2998 colon 57.3% and 45.6% | KM12 colon 29.5% and 24.7%

CCOC(=O)c1nc2c3ccccc3cnn2c1C(=O)c1ccc(OC)cc1
inactive: T-47D breast 85.9% | BT-549 breast 98.2% | MDA-MB-435 melanoma 107% | SW-620 colon 99.2% | MCF7 breast 80.8% | HCT-116 colon 92% | HCC-2998 colon 99.2% | KM12 colon 102%

Cc1c(CC(=O)OCCO)cc(-c2ccc(Cl)cc2)n1-c1ccccc1
inactive: T-47D breast 72.3% | BT-549 breast 109% | MDA-MB-435 melanoma 98.7% | SW-620 colon 104% | MCF7 breast 93% | HCT-116 colon 102% | HCC-2998 colon 118% | KM12 colon 99.1%

[2H]C([2H])([2H])Oc1cccc(/C=C/C(=O)/C=C(/C=C/c2cccc(OC([2H])([2H])[2H])c2OC([2H])([2H])[2H])OB(F)F)c1OC([2H])([2H])[2H]
inactive: T-47D breast 50.6% | BT-549 breast 86.2% | MDA-MB-435 melanoma 57% | SW-620 colon 46.7% | MCF7 breast 26.2% | HCT-116 colon 41.5% | HCC-2998 colon 122% | KM12 colon 92.2%

Cc1ccc(Nc2nc(-c3cc(O)c(C)c(C)c3O)cs2)cc1
inactive: T-47D breast 35.5% | BT-549 breast 98.1% | MDA-MB-435 melanoma 66.4% | SW-620 colon 111% | MCF7 breast 71.9% | HCT-116 colon 105% | HCC-2998 colon 112% | KM12 colon 60.9%

CCOC(=O)C1=C(C)N=C2SC=C(c3ccc(F)cc3)N2[C@H]1c1cn(-c2ccccc2)nc1-c1ccc(Cl)cc1
inactive: T-47D breast 79.6% | BT-549 breast 93.1% | MDA-MB-435 melanoma 94.4% | SW-620 colon 100% | MCF7 breast 87.2% | HCT-116 colon 90% | HCC-2998 colon 105% | KM12 colon 107%

C/C=C(/C)C(=O)O[C@@H]1CC(C)(C)CC2C34OC(=O)[C@@]21CC[C@@]3(C)[C@]1(C)CCC2C(C)(C)C(=O)CC[C@]2(C)C1C[C@@H]4Cl (some centres undefined)
inactive: T-47D breast 99.1% | BT-549 breast 108% | MDA-MB-435 melanoma 102% | SW-620 colon 96.7% | MCF7 breast 97.6% | HCT-116 colon 86.2% | HCC-2998 colon 102% | KM12 colon 104%

CCCCC1COc2cccc3c2N1C=C/C3=C\C(=O)N(C)c1cccc(Cl)c1 (centres undefined)
inactive: T-47D breast 88.7% | BT-549 breast 107% | MDA-MB-435 melanoma 101% | SW-620 colon 102% | MCF7 breast 104% | HCT-116 colon 91.2% | HCC-2998 colon 111% | KM12 colon 105%

CCn1cc(C(=O)NN=C2CCCC2)c(=O)c2ccc(C)nc21
inactive: T-47D breast 89% | BT-549 breast 83.5% | MDA-MB-435 melanoma 86.9% | SW-620 colon 93% | MCF7 breast 83.4% | HCT-116 colon 89.1% | HCC-2998 colon 89.6% | KM12 colon 94.7%

COc1ccc(-c2cc(-c3cccnc3)nc3sc4c(Cl)nnnc4c23)cc1OC
inactive: T-47D breast 63.6% | BT-549 breast 99.9% | MDA-MB-435 melanoma 104% | SW-620 colon 50.2% | MCF7 breast 43.8% | HCT-116 colon 94.8% | HCC-2998 colon 115% | KM12 colon 95.1%

COc1ccc2c(c1)c(C(=O)c1nc(-c3cn(C)c4ccccc34)no1)cn2C
inactive: T-47D breast 77.5% | BT-549 breast 98% | MDA-MB-435 melanoma 76.7% | SW-620 colon 87% | MCF7 breast 24% | HCT-116 colon 99.5% | HCC-2998 colon 95.3% | KM12 colon 81%

COc1ccc(C/C(C)=C(\c2ccc(O)cc2)c2ccc(OCCCN(C)C)cc2)cc1
inactive: T-47D breast 72.6% | BT-549 breast 108% | MDA-MB-435 melanoma 101% | SW-620 colon 95.2% | MCF7 breast 41.1% | HCT-116 colon 80.8% | HCC-2998 colon 104% | KM12 colon 93%

Cc1nnc(NS(=O)(=O)c2ccc(N=Nc3ccc(N)nc3N)cc2)s1
inactive: T-47D breast 114% | BT-549 breast 90.4% and 108% | MDA-MB-435 melanoma 115% and 105% | SW-620 colon 108% and 106% | MCF7 breast 105% and 106% | HCT-116 colon 99.7% and 103% | HCC-2998 colon 105% | KM12 colon 104% and 103%

Nc1ccccc1SC(CC(=O)c1ccccc1)c1ccc([N+](=O)[O-])cc1 (centres undefined)
active: HCT-116 colon -87.1% and -80.5%
inactive: T-47D breast 93.5% and 78.4% | BT-549 breast 83.6% and 86.4% | MDA-MB-435 melanoma 101% and 87.2% | SW-620 colon 51.9% and 45.8% | MCF7 breast 33% and 21.6% | HCC-2998 colon 101% | KM12 colon 79.1% and 31.5%

O=C1CCCCN1CCCCC#Cc1cccc(C#Cc2cccnc2)c1
inactive: T-47D breast 84.1% | BT-549 breast 265% | MDA-MB-435 melanoma 84.6% | SW-620 colon 101% | MCF7 breast 101% | HCT-116 colon 141% and 39.7% | HCC-2998 colon 77.2% | KM12 colon 73.6%

O=C(/C=C/c1ccc(F)cc1)Nc1ncc(Cc2ccc(F)cc2)s1
inactive: T-47D breast 28% | BT-549 breast 67.3% | SW-620 colon 25.3% | MCF7 breast 17.9% | HCT-116 colon 29.4% | HCC-2998 colon 26.5% | KM12 colon 20.9%
active: MDA-MB-435 melanoma -48.2%

Cc1c(O)c(O)cc2c3c(oc12)CC(c1ccc2c(c1)OCO2)CC3=O (centres undefined)
inactive: T-47D breast 67.4% | BT-549 breast 74.6% | MDA-MB-435 melanoma 105% | SW-620 colon 81.7% | MCF7 breast 73.6% | HCT-116 colon 90.2% | HCC-2998 colon 101% | KM12 colon 90.9%

CCCCC1=C(Br)C(=O)c2nc(C)ccc2C1=O
inactive: T-47D breast 65.7% | BT-549 breast 90% | MDA-MB-435 melanoma 102% | SW-620 colon 60.2% | MCF7 breast 82.1% | HCT-116 colon 42.7% | HCC-2998 colon 108% | KM12 colon 98.7%

O=C(N=Nc1c(O)[nH]c2ccccc12)Nc1ccccc1Cl
inactive: T-47D breast 42% | BT-549 breast 96.6% | MDA-MB-435 melanoma 84.5% | SW-620 colon 85.2% | MCF7 breast 19.8% | HCT-116 colon 89.8% | HCC-2998 colon 78.2% | KM12 colon 53.6%

Cc1ccc(NC(=O)c2sc3nc(C)c(C(=O)c4ccccc4)cc3c2N)cc1
inactive: T-47D breast 87.7% | BT-549 breast 84.7% | MDA-MB-435 melanoma 39.5% | SW-620 colon 90.8% | MCF7 breast 70.9% | HCT-116 colon 97.7% | HCC-2998 colon 106% | KM12 colon 76.2%

C=CCOc1ccc(/C=C2\SC(=S)N(CCc3ccc(O)cc3)C2=O)cc1
inactive: T-47D breast 82.8% | BT-549 breast 93.6% | MDA-MB-435 melanoma 77.5% | SW-620 colon 88.9% | MCF7 breast 86.5% | HCT-116 colon 99.6% | HCC-2998 colon 114% | KM12 colon 91.5%

COc1c(F)cc(-n2c(C(=O)N3CC(F)C3)cc3cccnc32)cc1F
inactive: T-47D breast 89.5% | BT-549 breast 97.2% | MDA-MB-435 melanoma 116% | SW-620 colon 104% | MCF7 breast 105% | HCT-116 colon 95.9% | HCC-2998 colon 99.7% | KM12 colon 98.8%

CCOc1nc(-c2ccccc2)cc2c(O)c(C(=O)N/N=C/c3ccc(N(C)C)cc3)[nH]c(=O)c12
inactive: T-47D breast 218% | BT-549 breast 125% | MDA-MB-435 melanoma 118% | SW-620 colon 97.8% | MCF7 breast 92.9% | HCT-116 colon 112% | KM12 colon 109%
active: HCC-2998 colon -14.8%

Nc1nc(Nc2cccnc2)sc1C(=O)c1ccccc1F
inactive: T-47D breast 33% | BT-549 breast 12.2% | MDA-MB-435 melanoma 39.2% | SW-620 colon 34.5% | HCC-2998 colon 69.5%
active: MCF7 breast 9.37% | HCT-116 colon 3.8% | KM12 colon 5.5%

COc1ccc2nc3cc(Cl)ccc3c(NCCCNCCC(C)O)c2c1 (centres undefined)
active: T-47D breast 4.09% | BT-549 breast -1.95% | MDA-MB-435 melanoma -86.3% | SW-620 colon -22.2% | MCF7 breast -0.546% | HCT-116 colon -49.9% | HCC-2998 colon -60.9% | KM12 colon -20%

O/N=C(/c1ccccc1)c1ccc2c3c(cccc13)CC2
inactive: T-47D breast 85.9% and 93.8% | BT-549 breast 84.6% and 106% | MDA-MB-435 melanoma 47.3% and 37.8% | SW-620 colon 91.2% and 84% | MCF7 breast 85.8% and 82.6% | HCT-116 colon 83.7% and 92.1% | HCC-2998 colon 101% and 97.8% | KM12 colon 86.4% and 78.4%

Cn1ccnc1CN1CCSC(C(=O)Nc2ccccc2)C1 (centres undefined)
inactive: T-47D breast 90.7% | BT-549 breast 93.3% | MDA-MB-435 melanoma 92.2% | SW-620 colon 96.9% | MCF7 breast 91.6% | HCT-116 colon 96.2% | HCC-2998 colon 98.6% | KM12 colon 97.7%
